Data published in PubChem BioAssay AID485313 (National Center for Advancing Translational Sciences (NCATS), 2010).
Out of some 320,000 compounds screened, about 7,600 (2.4%) were called active. Not shown: some 3% with an inconclusive outcome. Calls come from the whole dose curve; as a rule, active = well fitted activation curve with a large enough effect; inconclusive = small, poorly fitted or top-dose-only effect; inactive = no such curve, though single readings can be large or run the other way. The full list was thinned out, with actives kept by preference.

assay: qHTS Assay for NPC1 Promoter Activators; conditions: Huh7 NPC1 promoter luciferase reporter, 24 h; series mostly up to 9.22 µM; activation: at the top concentration; note: nearly all actives have a fitted effect of over 60% in size;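 for activation: reporter is driven by a mutant NPC1 promoter; % of control where 0% means no effect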
In short: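 In 1536-well qHTS, Huh7 cells harboring an NPC1 promoter–luciferase construct received compound for 24 h; activation was quantified by luminescence following luciferase reagent addition.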
Potency is the fitted concentration of half-maximal effect.

SMILES | activation | Potency
COC(=O)c1ccc(C)c(NC(=O)C2CC(=O)N(C3CCCC(C)C3C)C2)c1 (centres undefined) | -3.54% (inactive) | 
Cc1cccnc1CC(C)NC(=O)c1cc(COc2cncc(Cl)c2)on1 (centres undefined) | 26.5% (inactive) | 
O=C(NCCC1=CCCCC1)C1CCN(Cc2cnn(-c3ccccc3)c2-n2cccc2)CC1 | 0.318% (inactive) | 
CC(C)Nc1ccc(-n2nc3ccccc3[n+]2[O-])cc1 |  | 355 nM (active)
COc1ccccc1N1CCN(/N=C/c2ccc(O)cc2O)CC1 |  | 2820 nM (active)
COc1ccc(Nc2ncc(F)c(N3CCOCC3)n2)cc1 |  | 1260 nM (active)
CC1CCCC(NC(=O)c2cc(S(=O)(=O)N3CCCCC3)ccc2Cl)C1C (centres undefined) | -5.92% (inactive) | 
CCOC(=O)c1ccc(NC(=O)Cc2cccs2)cc1 |  | 3550 nM (active)
CCOc1ccc(NC(=O)CN(C)C(=O)CCSc2ccc(F)cc2)cc1OCC | 2.17% (inactive) | 
Cc1ccsc1C(=O)NC1CCCCC1C (centres undefined) | 0.949% (inactive) | 
CC(=O)NC12CC3CC(C1)CC(C(=O)N1CCN(C(=O)c4ccco4)CC1)(C3)C2 | 0.551% (inactive) | 
CCc1cc(C(=O)Nc2nnc(C3CC3)s2)sc1C | 29.4% (inactive) | 
Cc1ccc(NC(=O)c2cccs2)cc1S(=O)(=O)N(C)C | 1.03% (inactive) | 
COc1ccc2c3c(c(=O)oc2c1)C1O[C@](CCCCN2C(=O)c4ccccc4C2=O)(Cc2c1ccc1ccccc21)O3 | -3.07% [at 1.84 µM] (inactive) | 
COc1cccc(NC(=O)CN(C)CC(=O)c2c(N)n(Cc3ccccc3)c(=O)n(C)c2=O)c1 | -2.46% (inactive) | 
COCCCNC(=O)COc1cc(C)c(Cl)c(C)c1 | -1.01% (inactive) | 
COc1cccc(CC(=O)Nc2ccc(-c3csc(C)n3)cc2)c1 | 1.47% (inactive) | 
COc1ccc(CNC(=O)c2ccc3oc(C(C)C)nc3c2)cc1 |  | 3550 nM (active)
Cn1c(S(=O)(=O)O)nc2ccccc21 | -5.2% (inactive) | 
Cc1cc(NC(=O)CSc2nnnn2-c2ccc(F)cc2)no1 | -7.22% (inactive) | 
Cc1ccc(C(=O)NNC(=O)c2cc3cc4ccccc4nc3s2)cc1 | 1.16% (inactive) | 
O=c1ccc2c(-c3ccccc3S(=O)(=O)O)c3ccc(O)c(O)c3oc-2c1O | -7.8% (inactive) | 
CC(=O)Oc1cccc(C(=O)Nc2ccccc2NC(=O)c2cccc(OC(C)=O)c2)c1 | -1.5% (inactive) | 

SMILES | activation | Potency
COc1ccc(NC(=S)N2N=CCC2c2ccccc2)cc1 (centres undefined) |  | 1410 nM (active)
CCNC(=O)c1cccc(NC(=O)C2CC(=O)N(CCc3ccccc3)C2)c1 (centres undefined) | -5.85% (inactive) | 
O=C(CN1CCN(S(=O)(=O)c2ccc(Cl)s2)CC1)N1CCCCC1 | -0.339% (inactive) | 
Cc1ccc(OCCC(=O)Nc2ccc(S(=O)(=O)Nc3nccs3)cc2)cc1 | -1.05% (inactive) | 
NC(=O)c1c(NC(=O)c2ccccc2)sc2c1CCCC2 |  | 3980 nM (active)
CN1CCN(S(=O)(=O)c2ccc(N3CCN(c4ccccc4O)CC3)c([N+](=O)[O-])c2)CC1 | 6.04% (inactive) | 
CCC1(CC)NC(=O)N(CC(=O)OCC(=O)c2cc(C)c(C)cc2C)C1=O | -2.6% (inactive) | 
O=C(CNC(=O)c1ccccc1F)c1ccc(Br)cc1 |  | 398 nM (active)
O=C(NCCC1=CCCCC1)c1ccc(Cl)c([N+](=O)[O-])c1 | 1.81% (inactive) | 
CCc1ccc(NC(=O)N2CCc3ccccc3C2)cc1 |  | 2240 nM (active)
CCOc1ncccc1C(=O)OCC(=O)c1c[nH]c2ccccc12 | 11.7% (inactive) | 
CCn1ccnc1CN(C)C(=O)c1ccc2nc(Cc3ccc(OC)cc3)oc2c1 | -6.18% (inactive) | 
CCCn1c(N)c(C(=O)CSc2nnc3n2CCCCC3)c(=O)[nH]c1=O | 0.178% (inactive) | 
O=[N+]([O-])c1ccc(NC(=S)N2CCN(c3ccccn3)CC2)cc1 | 4.02% (inactive) | 
CCOC(=O)C1CCCN(S(=O)(=O)c2ccc3c(c2)C(C)(C)C(=O)N3C)C1 (centres undefined) | -2.74% (inactive) | 
Cc1sc(NC(=O)c2ccc3ncsc3c2)c(C(N)=O)c1C |  | 1580 nM (active)
Cc1nc(SCC(=O)NC2CCCCC2C)c(C#N)c(C)c1C (centres undefined) | -2.69% (inactive) | 
O=C(NNC(=S)Nc1ccc(Br)cc1Cl)c1ccco1 |  | 3550 nM (active)
NC(=O)Cc1ccc2c(c1)[nH]c1ccccc12 | 0.862% (inactive) | 
O=C(NNc1ncnc2c1cnn2-c1ccccc1)c1ccco1 | 1.26% (inactive) | 
O=C(Nc1ccccc1Cl)O/N=C(/c1ccccc1)c1ccccn1 | 1.22% (inactive) | 
CC(C)C(=O)Nc1cccc(C(=O)Nc2ccc3c(c2)OCO3)c1 |  | 2820 nM (active)
CCN(C(=O)COC(=O)c1c(C)nn(-c2ccccc2)c1Cl)c1c(N)n(Cc2ccccc2)c(=O)[nH]c1=O | -0.895% (inactive) | 

SMILES | activation | Potency
O=C(Nc1ccccc1)c1nnsc1S(=O)(=O)c1ccc(Cl)cc1 | 1.54% (inactive) | 
O=C(COC(=O)C1(c2ccc(F)cc2)CCCC1)N1CCNC1=O | 0.411% (inactive) | 
CS(=O)(=O)N1CCc2nc(-c3ccccc3)sc2C1 |  | 2510 nM (active)
O=C(CCc1nc(-c2ccccc2)no1)Nc1cccc(C(=O)NC2CC2)c1 | -0.65% (inactive) | 
CC(NC(=O)c1cccc(S(=O)(=O)N2CCc3ccccc3C2)c1)c1ccco1 (centres undefined) | -1.49% (inactive) | 
O=C(NCc1cccs1)c1ccc2c(c1)ncn2C1CCCC1 |  | 3550 nM (active)
O=C(Nc1ccon1)c1nc[nH]c1C(=O)NCc1ccccc1 | 0.0628% (inactive) | 
Brc1ccc(-c2csc(N/N=C/c3ccc4c(c3)OCO4)n2)cc1 | 6.54% (inactive) | 
N#CCCN(C(=O)COC(=O)C1CCN(c2ccc(C(F)(F)F)cn2)CC1)c1ccc(F)cc1 | -1.26% (inactive) | 
CSCCC(NC(=O)COc1ccccc1)C(=O)N(C)CC(=O)Nc1ccc(C)cc1 (centres undefined) | -2.11% (inactive) | 
COc1ccc(OC)c(/C=C/C(=O)c2ccc3c(c2)OCO3)c1 | 18.9% (inactive) | 
COc1ccc(C(=O)N2CCN(c3ccc(C(C)=O)cc3F)CC2)cc1S(=O)(=O)NC1CC1 | 11.8% (inactive) | 
COc1ccc(NC(=O)CSc2nnc(C3CC3)n2C)cc1S(=O)(=O)N1CCCCC1 | 5.26% (inactive) | 
Cc1ccc(-n2c(C)cc(C(=O)CN3C(=O)C(=O)N(C4CCCC4)C3=O)c2C)cc1 | 1.5% (inactive) | 
CCOc1ccc(S(=O)(=O)N(CC(=O)NCC(F)(F)F)Cc2ccco2)cc1 | -0.109% (inactive) | 
COc1ccc(F)cc1C(=O)COC(=O)c1n[nH]c(=O)c2ccccc12 | 0.129% (inactive) | 
CN(C(=O)CSc1nnc(-c2ccc3c(c2)OCO3)o1)C1CCS(=O)(=O)C1 (centres undefined) | -0.69% (inactive) | 
CN(CCOc1ccccc1)C(=O)c1cc(COc2c(F)cccc2F)on1 | -0.673% (inactive) | 
O=C(Nc1cccc(NC(=O)c2cccc(F)c2)c1)c1ccccc1 | -0.197% (inactive) | 
CC(OC(=O)/C=C/c1ccccc1)C(=O)NC1CCCCC1C (centres undefined) | -4.21% (inactive) | 
Cn1ccsc1=NC(=O)c1cc(S(=O)(=O)N2CCOCC2)ccc1Cl | -1.29% (inactive) | 
CC(=O)Nc1ccc(NC(=O)CSc2nnc(C3CC3)n2-c2ccccc2)cc1 | -5.77% (inactive) | 
O=[N+]([O-])c1ccc2c(c1)Nc1nc3ccccc3nc1N2 | -0.0231% (inactive) | 
